# Assay outcomes from PubChem BioAssay.
# Mtb betalactam = beta-lactam sensitization of Mtb H37Rv. M. tuberculosis H37Rv growth with meropenem, percent inhibition. inhibition, % at 25 µM. 330,000 compounds, 0.27% hits. AID 434955; call rule not given here;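 note: growth measured after seven days incubation then overnight dye step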
# UGM FP inh = Mtb UDP-galactopyranose mutase inhibition. P9WIQ1. purified UGM, fluorescence polarization probe displacement. inhibition, % at 10 µM. 320,000 compounds, 0.06% hits. AID 504406; in the data active = inhibition above about 10%, passing the limit was not always enough
# GDH-TPI counter-1 = GDH-TPI coupled enzyme inhibition counter-screen; GDH-TPI coupled enzyme counterscreen, NADH absorbance; inhibition, % at 4.8 µM; 360,000 compounds, 1.2% hits; AID 588335; in the data active = inhibition above about 30%
# Rv3671c inh = inhibitors of M. tuberculosis serine protease Rv3671c; P9WHR9; inhibition, % at 5.96 µM; 320,000 compounds, 0.048% hits; AID 2606; in the data active = inhibition above about 38%;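 note: extracellular domain of Rv3671c used as enzyme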
# RecA intein inh = inhibitors of M. tuberculosis RecA intein splicing; P9WHJ3; cell-free RecA intein splicing, fluorescence; inhibition, % (concentration not given with the values); 290,000 compounds, 0.75% hits; in the data active = inhibition above about 30%
# Mtb FBA inh = Mtb fructose-bisphosphate aldolase inhibition | P9WQA3 | purified M. tuberculosis FBA, fluorescence read-out | inhibition, % at 1 µM | 360,000 compounds, 2.3% hits
# Mtb FBA inh conf = Mtb FBA inhibition, confirmed; shares compounds with Mtb FBA inh; inhibition, % at 1 µM; purified M. tuberculosis FBA, fluorescence read-out; 5,600 compounds, 78% hits
# GDH-TPI counter-2 = GDH-TPI inhibition counter-screen for FBA inhibitors; inhibition, % at 1 µM; AID 652141; GDH-TPI coupled enzyme counterscreen, fluorescence; 5,600 compounds, 81% hits; shares compounds with Mtb FBA inh; in the data active = inhibition above about 10%
# Hits are given with their value; - = inactive; . = not tested or not shown; + = active, no number. Hits are enriched below; roughly 4% of the tested compounds scored in any of these assays. Cut-off read from the data, not from the text of the source, unless noted: active = inhibition above about 27%; inactive = the rest.
SMILES,Mtb betalactam,UGM FP inh,GDH-TPI counter-1,Rv3671c inh,RecA intein inh,Mtb FBA inh,Mtb FBA inh conf,GDH-TPI counter-2
COc1cccc2sc3cc(NCc4ccc5c(c4)OCO5)ccc3c(=O)c12,-,-,39,-,.,53,-,19
COCc1ccccc1C1=CC(=O)C[C@H](c2ccc(OC)cc2)C1,-,-,-,-,.,-,.,.
CN(CC(=O)Nc1ccccc1Cl)C(=O)COC(=O)c1cnccn1,-,-,-,-,-,-,.,.
O=C(O)CC1CCC1CC(=O)O (stereo not given),.,.,-,.,.,-,.,.
N#C/C(=N\Nc1ccc(Cl)c(Cl)c1)C(=O)C1CC1,-,-,-,-,-,66,-,-
Cc1ccc(C=Nc2ccccc2C(N)=O)cc1,-,-,-,-,-,65,83,74
COC(=O)c1cc2c(ccn2-c2ccc(F)cc2)n1CC(=O)N1CCN(C(=O)c2ccco2)CC1,-,-,-,-,.,29,+,197
Cc1cccc(C(=O)N2CCN(c3ccc(N4CCOCC4)nn3)CC2)c1,-,-,-,-,-,-,.,.
CCc1ccc2[nH]c(=O)c(-c3ccccc3)c(O)c2c1,-,-,-,-,.,-,.,.
C=CCNC(=O)c1c(N)n(CCN2CCOCC2)c2nc3ccccc3nc12,-,-,-,-,-,50.9,37.6,27.1
C=CCn1cc(-c2cccc(Cl)c2)cc(C#N)c1=O,-,-,-,-,-,28,69,48
O=C(C1CCC(C(=O)N2CCc3ccccc32)CC1)N1CCc2ccccc21 (stereo not given),-,-,-,-,-,-,.,.
O=C(CNC(=O)C1CCCCC1)OCC(=O)c1cccc(Cl)c1,-,-,-,-,.,-,.,.
COc1cccc(C(=O)NCCS(=O)(=O)NCCCc2ccccc2)c1,-,-,-,-,-,-,.,.
COc1ccc2sc3cccc(NCCN(C)C)c3c(=O)c2c1,.,.,.,.,.,-,.,.
O=C(Nc1ccc(Cl)cc1)c1cc2c(cc1O)[nH]c1ccccc12,-,-,-,-,-,107,83,71
CCN(CC(=O)NCc1cccs1)C(=O)/C=C/c1ccc(OC)cc1OC,-,-,-,-,-,-,.,.
O=[N+]([O-])c1cc(O)c(O)c([N+](=O)[O-])c1,-,-,-,-,.,-,.,.
O=C(O)c1ccc(/C=N/NC(=O)c2cc(-c3cccs3)nc3ccccc23)cc1,-,-,-,-,-,31,+,+
NNC(=O)c1cc(-c2cccs2)nc2ccccc12,-,-,-,-,.,44,110,92
N#Cc1c(Cl)nc(Cl)c2c1CCN(Cc1ccccc1)C2,-,-,-,-,-,93,+,+
CCOc1cc(/C=N/NC(=O)c2cc(-c3cccnc3)nc3ccccc23)ccc1O,-,-,51,-,-,108,-,-
COc1ncccc1-c1nnn(-c2ccc(Cl)nc2)n1,-,-,-,-,-,27,+,+
Nc1c(S(=O)(=O)c2cc(Cl)ccc2Cl)c2nc3ccccc3nc2n1CCN1CCOCC1,-,-,-,-,-,-,.,.
COc1ccc(-n2c(NC(=O)c3ccc(Br)o3)c(C#N)c3nc4ccccc4nc32)cc1,.,.,.,.,-,.,.,.
Fc1ccc2nc(Nc3nc4c(F)cccc4s3)sc2c1,-,-,-,-,-,35,-,-
Cn1c2ccc(F)cc2c2ncn(Cc3ccco3)c(=O)c21,-,-,-,-,-,31.7,97.6,91.3
N#Cc1ccc(-c2ccc(OCC3CNC(=O)O3)cc2)cc1 (stereo not given),-,-,-,-,-,43.8,+,+
CC(/C=C/c1ccc2c(c1)OCO2)=N\NC(=O)C(O)c1ccccc1 (stereo not given),-,-,-,-,.,-,.,.
CCOC(=O)C(C)Sc1nc(N2CCOCC2)c2c(c1C#N)CC(C)(C)OC2 (stereo not given),-,-,-,-,-,-,.,.
